Experiment [1] is described as follows: qHTS assay to identify aromatase inhibitors - cell viability counter screen (AID 743084).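 Further: cells stimulated with testosterone during compound exposure; nearly all actives have a fitted effect of over 55% in size.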 Further: potency means the concentration at half of the fitted maximal effect.
Experiment [2] addresses Aryl hydrocarbon receptor (Homo sapiens) (UniProt P35869). Kind of experiment: qHTS assay to identify small molecule that activate the aryl hydrocarbon receptor (AhR) signaling pathway (AID 743085). Further: nearly all actives have a fitted effect of over 15% in size. Further: potency means the concentration at half of the fitted maximal effect.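 On activation: HG2L7.5c1 human HepG2 liver cells with stably integrated DRE-driven firefly reporter; series mostly up to about 70 µM.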 The gist of the method: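 Reporter assay in engineered HepG2 line HG2L7.5c1, whose plasmid carries twenty dioxin responsive elements upstream of firefly luciferase. Treatment lasted 24 h at 37C; ONE-Glo luminescence gauged induction.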

A short description of experiment [3]: qHTS assay to identify small molecule that activate the aryl hydrocarbon receptor (AhR) signaling pathway - cell viability counter screen (AID 743086).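 Further: HepG2 liver cells carrying the AhR DRE luciferase reporter; series mostly up to about 70 µM; nearly all actives have a fitted effect of over 45% in size.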 Put shortly:
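HepG2-AhR-luc (HG2L7.5c1) cells, 4000/well, were preincubated 5 h at 37C, exposed to compound in qHTS format for 24 hr at 37C, then given CellTiter-Fluor for 30 min; viability was read as fluorescence in the reporter wells.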

For experiment [4], the target named is Peroxisome proliferator-activated receptor gamma (Homo sapiens) (UniProt P37231). The experiment in a line: qHTS assay to identify small molecule agonists of the peroxisome proliferator-activated receptor gamma (PPARg) signaling pathway (AID 743094; active means well fitted activation curve with a large enough effect in the signal ratio in the repeat runs, not every such curve was filed as active; the % refers to the signal ratio). Put shortly:
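HEK293H PPARg-bla cells, 5 h settle at 37C/5% CO2; compound (DMSO) 17 h, 37C; B/G FRET substrate 1 h RT; fluorescence intensity read-out. qHTS format.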

Experiment [5] in a line: qHTS assay to identify small molecule antagonists of the peroxisome proliferator-activated receptor gamma (PPARg) signaling pathway - cell viability counter screen (AID 743194). Further: nearly all actives have a fitted effect of over 55% in size. Put shortly:
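PPARg-UAS-bla HEK293H cells were plated, rested 5 h at 37 C, then treated with compounds plus rosiglitazone (50 nM final) for 17 h at 37 C; viability was then read by CellTiter-Glo luminescence after 30 min at room temperature.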

Experiment [6] is described as follows: qHTS assay for small molecule agonists of the antioxidant response element (ARE) signaling pathway (AID 743202; active means well fitted activation curve with a large enough effect in the signal ratio in the repeat runs, not every such curve was filed as active; the % refers to the signal ratio; further: potency means the concentration at half of the fitted maximal effect). The gist of the method: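 Steps: seed ARE-bla HepG2 cells (2,000/well); incubate 5 h at 37 C; add compounds by pin tool; incubate 16 h at 37 C; add FRET substrate; read fluorescence after 2 h at RT.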
Experiment [7] in a line: qHTS assay for small molecule agonists of the antioxidant response element (ARE) signaling pathway - cell viability counter screen (AID 743203; calls by dose curve; further: nearly all actives have a fitted effect of over 55% in size). Put shortly: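 Luminescence read-out (CellTiter-Glo, 30 min at room temperature) measured cell viability in the same wells as the ARE beta-lactamase reporter. HepG2 ARE-bla cells were treated with compounds for 16 hrs at 37C/5% CO2.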

Experiment [8] is described as follows: qHTS assay for small molecule activators of the heat shock response signaling pathway - cell viability counter screen (AID 743209). Further: nearly all actives have a fitted effect of over 50% in size. Put shortly: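 HSE-bla HeLa; 1500 cells/well; overnight 37 C, 5% CO2; compound 5 h 37 C; LiveBLAzer B/G substrate 2.5 h RT; CellTiter-Glo 30 min RT; luminescence.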
A short description of experiment [9]: qHTS assay to identify small molecule agonists of the peroxisome proliferator-activated receptor delta (PPARd) signaling pathway - cell viability counter screen (AID 743211). Further: nearly all actives have a fitted effect of over 55% in size. Put shortly:
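Multiplexed format: after the 2 h room-temperature LiveBLAzer B/G FRET step, CellTiter-Glo was added to the same wells. Luminescence after 30 min gave cell viability; compound exposure was 17 h at 37C.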

Experiment [10] addresses Peroxisome proliferator-activated receptor delta (Homo sapiens) (UniProt Q03181). The experiment in a line: qHTS assay to identify small molecule agonists of the peroxisome proliferator-activated receptor delta (PPARd) signaling pathway (AID 743212; calls by dose curve). Put shortly:
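Cells expressing a UAS-driven beta-lactamase reporter (PPARd-bla HEK293H) were given test compounds after a 5 h settle and kept at 37 C. Reporter activity was then measured as FRET fluorescence using LiveBLAzer B/G substrate.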

Experiment [11] can be described thus: qHTS assay to identify small molecule antagonists of the peroxisome proliferator-activated receptor delta (PPARd) signaling pathway - cell viability counter screen (AID 743213). Further: nearly all actives have a fitted effect of over 50% in size. Put shortly:
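PPARd-bla HEK293H cells (3000/well) got compound plus 300 nM L165041 agonist for 17 h at 37 C. Viability in the same wells came from CellTiter-Glo luminescence after 30 min at room temperature.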

Experiment [12] concerns the target Peroxisome proliferator-activated receptor delta (Homo sapiens) (UniProt Q03181). The experiment in a line: qHTS assay to identify small molecule antagonists of the peroxisome proliferator-activated receptor delta (PPARd) signaling pathway (AID 743215; active means well fitted inhibition curve with a large enough effect in the signal ratio in the repeat runs, not every such curve was filed as active; the % refers to the signal ratio;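 further: cells stimulated with agonist L165041 at 300 nM final during compound exposure; series mostly up to about 62 µM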). The gist of the method: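 HEK293H GeneBLAzer PPARd UAS-bla reporter cells; cpd + L165041 300 nM final, 17 h 37 C; LiveBLAzer B/G FRET substrate 2 h RT; fluorescence intensity read-out. Antagonist mode.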

A short description of experiment [13]: qHTS assay to identify small molecule agonists of the farnesoid-X-receptor (FXR) signaling pathway - cell viability counter screen (AID 743218). Further: nearly all actives have a fitted effect of over 45% in size. Put shortly:
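Luminescence from CellTiter-Glo, read after 30 min at RT, reports viability of GeneBLAzer FXR-UAS-bla HEK 293T cells treated 16 h with compounds in the wells used for the beta-lactamase reporter.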

Experiment [14] concerns the target Vitamin D3 receptor (Homo sapiens) (UniProt P11473). The experiment in a line: qHTS assay to identify small molecule agonists of the vitamin D receptor (VDR) signaling pathway (AID 743222; calls by dose curve). The gist of the method: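 Beta-lactamase reporter readout (LiveBLAzer B/G FRET, 2 h RT) in VDR-bla cells after 16 h compound treatment at 37C, 5% CO2; cells pre-incubated 4 h before pin transfer of DMSO solutions.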

The target is the same in experiment [15]. The experiment in a line: qHTS assay to identify small molecule antagonists of the vitamin D receptor (VDR) signaling pathway (AID 743223; active means well fitted inhibition curve with a large enough effect in the signal ratio in the repeat runs, not every such curve was filed as active; the % refers to the signal ratio). Put shortly: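 After VDR-bla cells are plated and left 4 h at 37C, DMSO-dissolved compounds and 3 nM (final) calcitriol agonist are added. Incubation continues 16 h at 37C; FRET beta-lactamase substrate then develops 2 h at room temperature.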

Experiment [16] in a line: qHTS assay for small molecule activators of the heat shock response signaling pathway (AID 743210; active means well fitted activation curve with a large enough effect in the signal ratio in the repeat runs, with a control signal flat, not every such curve was filed as active; the % refers to the signal ratio;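 further: HeLa cells with beta-lactamase reporter driven by heat shock elements; series mostly up to about 63 µM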). Put shortly: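 Activation of heat shock element-controlled beta-lactamase expression is measured in HeLa cells by LiveBLAzer FRET fluorescence, with compound exposure lasting 5 h at 37 C and substrate loading 2.5 h at room temperature.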
Experiment [17] in a line: qHTS assay to identify small molecule antagonists of the farnesoid-X-receptor (FXR) signaling pathway - cell viability counter screen (AID 743221; active means well fitted cell-killing curve with a large enough effect in the repeat runs, not every such curve was filed as active; further: nearly all actives have a fitted effect of over 50% in size). Put shortly:
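CellTiter-Glo, 30 min RT, luminescence; same wells as the LiveBLAzer FRET read. Cells: FXR-UAS-bla HEK 293T. Treatment: compound with chenodeoxycholic acid 50 uM final, 16 h at 37 C.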

Experiment [18] has as its target Peroxisome proliferator-activated receptor gamma (Homo sapiens) (UniProt P37231). Kind of experiment: qHTS assay to identify small molecule antagonists of the peroxisome proliferator-activated receptor gamma (PPARg) signaling pathway (AID 743191; calls by dose curve; further: series mostly up to about 63 µM; nearly all actives have a fitted effect of over 30% in size). The gist of the method: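 GeneBLAzer PPARg UAS-bla HEK293H cells carrying a UAS-driven beta-lactamase reporter were plated at 3000 cells/well, preincubated 5 h at 37C, then given compound for 17 h at 37C; LiveBLAzer B/G FRET substrate was read after 1 h at room temperature.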

In experiment [19] the target is Bile acid receptor (Homo sapiens) (UniProt Q96RI1). Kind of experiment: qHTS assay to identify small molecule antagonists of the farnesoid-X-receptor (FXR) signaling pathway (AID 743217; active means well fitted inhibition curve with a large enough effect in the signal ratio in the repeat runs, not every such curve was filed as active; the % refers to the signal ratio). The gist of the method: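 Read-out: beta-lactamase FRET fluorescence (LiveBLAzer B/G substrate, 2 h, room temperature) in GeneBLAzer FXR-UAS-bla HEK 293T cells. Compounds were co-dosed with 50 uM chenodeoxycholic acid (final) and incubated 16 h at 37 °C.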
Bile acid receptor (Homo sapiens), sequence (Q96RI1 whole entry, looked up): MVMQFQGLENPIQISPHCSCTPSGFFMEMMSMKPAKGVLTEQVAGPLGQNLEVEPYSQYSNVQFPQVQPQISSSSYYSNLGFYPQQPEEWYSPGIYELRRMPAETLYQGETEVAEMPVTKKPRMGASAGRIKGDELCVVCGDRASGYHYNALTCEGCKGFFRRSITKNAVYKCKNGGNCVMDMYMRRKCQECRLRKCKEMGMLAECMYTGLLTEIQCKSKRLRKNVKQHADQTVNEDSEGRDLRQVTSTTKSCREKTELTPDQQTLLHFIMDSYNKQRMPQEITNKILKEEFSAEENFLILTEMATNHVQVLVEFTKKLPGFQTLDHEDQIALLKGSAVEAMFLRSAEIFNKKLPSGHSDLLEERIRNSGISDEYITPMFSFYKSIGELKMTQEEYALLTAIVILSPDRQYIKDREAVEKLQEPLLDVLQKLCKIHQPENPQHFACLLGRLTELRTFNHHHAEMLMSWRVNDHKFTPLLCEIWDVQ

For experiment [20] the target is unchanged. The experiment in a line: qHTS assay to identify small molecule agonists of the farnesoid-X-receptor (FXR) signaling pathway (AID 743220; active means well fitted activation curve with a large enough effect in the signal ratio in the repeat runs, not every such curve was filed as active; the % refers to the signal ratio). Put shortly:
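FXR-UAS-bla HEK 293T cells carrying a UAS-driven beta-lactamase reporter were plated for 5 h at 37C/5% CO2, then exposed to DMSO-dissolved Tox21 10K compounds for 16 h at 37C. A LiveBLAzer B/G FRET substrate was loaded for 2 h at room temperature before fluorescence reading.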

Our source for the Potency and outcome values is PubChem BioAssay (Tox21).

Molecules are shown by their SMILES. Where “and” joins values, the source holds several entries; their conditions need not be identical. Equal entries are not always repeated. Results filed as inconclusive are left out. The source holds several records for some structures; these can differ, active in one and inactive in another. Calls of active or inactive are those of the source. Unless noted, the call rests on the fitted dose curve; in most records, active means well fitted curve in the direction sought with a large enough effect in the repeat runs; inconclusive means weak or mixed curves; inactive means no such curve, though single readings can be large; an effect the other way counts as inactive or inconclusive.

Peroxisome proliferator-activated receptor gamma (Homo sapiens), sequence (P37231 whole entry, looked up): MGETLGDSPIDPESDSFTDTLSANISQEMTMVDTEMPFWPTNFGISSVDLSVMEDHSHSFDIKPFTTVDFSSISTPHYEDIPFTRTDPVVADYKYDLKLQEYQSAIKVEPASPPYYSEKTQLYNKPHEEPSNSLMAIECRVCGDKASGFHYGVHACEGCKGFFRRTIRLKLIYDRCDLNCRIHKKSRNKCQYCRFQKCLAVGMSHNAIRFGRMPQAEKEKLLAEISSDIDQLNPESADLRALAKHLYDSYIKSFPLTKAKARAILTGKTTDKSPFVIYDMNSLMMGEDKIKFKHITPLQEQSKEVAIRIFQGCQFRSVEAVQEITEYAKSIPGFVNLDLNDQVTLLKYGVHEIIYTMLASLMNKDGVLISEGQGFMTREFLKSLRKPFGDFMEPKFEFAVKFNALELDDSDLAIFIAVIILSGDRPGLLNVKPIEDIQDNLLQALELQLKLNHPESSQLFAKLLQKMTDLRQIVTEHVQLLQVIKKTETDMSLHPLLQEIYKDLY
Peroxisome proliferator-activated receptor delta (Homo sapiens), sequence (Q03181 whole entry, looked up): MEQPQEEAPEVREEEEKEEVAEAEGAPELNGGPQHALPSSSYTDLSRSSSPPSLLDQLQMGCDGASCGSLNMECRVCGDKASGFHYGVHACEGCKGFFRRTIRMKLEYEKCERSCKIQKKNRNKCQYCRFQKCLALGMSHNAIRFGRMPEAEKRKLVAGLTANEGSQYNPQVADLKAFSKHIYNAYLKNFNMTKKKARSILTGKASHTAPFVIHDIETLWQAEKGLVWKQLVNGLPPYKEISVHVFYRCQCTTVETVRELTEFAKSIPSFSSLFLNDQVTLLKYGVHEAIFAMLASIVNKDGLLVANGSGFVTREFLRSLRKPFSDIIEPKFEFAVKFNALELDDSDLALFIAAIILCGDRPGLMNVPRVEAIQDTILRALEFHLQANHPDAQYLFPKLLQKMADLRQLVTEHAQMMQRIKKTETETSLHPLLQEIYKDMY
Aryl hydrocarbon receptor (Homo sapiens), sequence (P35869 whole entry, looked up): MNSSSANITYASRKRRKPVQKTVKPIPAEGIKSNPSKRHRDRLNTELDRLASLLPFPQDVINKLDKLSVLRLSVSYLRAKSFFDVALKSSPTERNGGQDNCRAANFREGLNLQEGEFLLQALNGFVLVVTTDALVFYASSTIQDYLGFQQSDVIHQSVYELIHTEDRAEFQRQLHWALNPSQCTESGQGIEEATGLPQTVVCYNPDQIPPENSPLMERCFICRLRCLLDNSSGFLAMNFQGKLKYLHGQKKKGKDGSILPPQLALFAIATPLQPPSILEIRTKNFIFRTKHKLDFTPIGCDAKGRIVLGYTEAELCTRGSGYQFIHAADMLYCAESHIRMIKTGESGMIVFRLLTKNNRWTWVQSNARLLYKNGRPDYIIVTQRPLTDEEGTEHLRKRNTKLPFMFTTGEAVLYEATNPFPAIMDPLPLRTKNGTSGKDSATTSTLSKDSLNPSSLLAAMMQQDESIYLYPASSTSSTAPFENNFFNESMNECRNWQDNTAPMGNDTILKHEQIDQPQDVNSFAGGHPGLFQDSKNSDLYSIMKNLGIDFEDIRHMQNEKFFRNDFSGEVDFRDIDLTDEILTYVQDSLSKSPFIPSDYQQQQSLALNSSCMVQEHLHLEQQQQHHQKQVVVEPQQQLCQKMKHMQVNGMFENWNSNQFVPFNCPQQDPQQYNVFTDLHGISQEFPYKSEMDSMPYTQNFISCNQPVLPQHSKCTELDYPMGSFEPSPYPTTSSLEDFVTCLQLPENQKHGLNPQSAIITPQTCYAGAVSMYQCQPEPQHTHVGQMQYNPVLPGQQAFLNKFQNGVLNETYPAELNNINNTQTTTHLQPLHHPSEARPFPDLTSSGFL
Vitamin D3 receptor (Homo sapiens), sequence (P11473 whole entry, looked up): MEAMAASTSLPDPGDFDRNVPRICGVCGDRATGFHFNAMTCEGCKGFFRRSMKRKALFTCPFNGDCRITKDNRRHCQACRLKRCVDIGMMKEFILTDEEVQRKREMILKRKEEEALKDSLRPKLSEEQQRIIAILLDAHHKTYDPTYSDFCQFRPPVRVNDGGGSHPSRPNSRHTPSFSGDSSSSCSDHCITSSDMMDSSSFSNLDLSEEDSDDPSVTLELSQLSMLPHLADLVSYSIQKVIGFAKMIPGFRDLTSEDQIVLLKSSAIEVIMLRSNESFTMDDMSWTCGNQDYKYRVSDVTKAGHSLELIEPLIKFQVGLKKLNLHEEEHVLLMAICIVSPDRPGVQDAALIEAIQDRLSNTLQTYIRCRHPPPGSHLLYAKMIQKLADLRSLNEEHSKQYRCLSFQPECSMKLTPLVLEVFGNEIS

For the molecule `Cc1ccc(N(C)C)cc1`, the Potency result in experiment [1], in experiment [6], in [12] and in experiment [13] was “inactive” in each case. Moreover, the Potency entry in experiment [2] is “inactive and 68.6 µM (active)”. In addition, the molecule was called inactive in [3], in experiment [4], in experiment [5], in experiment [7], in [8] and in experiment [9]. In addition, the call in experiment [10], in experiment [11], in experiment [14] and in experiment [15] was inactive.

`C=C(C)C(=O)OCCOCCOCCOC(=O)C(=C)C`: the Potency entry in experiment [1], in [2], in experiment [16], in [13] and in experiment [17] was “inactive” in each case. The molecule was called inactive in [3], in [4], in experiment [5], in experiment [7], in [8] and in experiment [9]. The call in experiment [14] and in experiment [15] was inactive.

For `COCCCOc1ccnc(CS(=O)c2nc3ccccc3[nH]2)c1C` (centres undefined), the Potency entry in experiment [1], in experiment [16], in experiment [13] and in experiment [17] was “inactive” in each case. Further, the Potency in experiment [2] was 9.44 µM (active) and 3.05 µM (active); in [6], 6.09 µM (active). For the same molecule, the result in experiment [5], in experiment [7], in [8], in experiment [9] and in experiment [11] was inactive.

As for `C=C(C)C(=O)Nc1ccc(Cl)c(Cl)c1`, the Potency entry in experiment [1], in [16], in [13] and in experiment [17] was “inactive” each time. Moreover, the Potency was 69.3 µM (active) and 54.3 µM (active) in experiment [2]; 19.5 µM (active) and 27.2 µM (active) in [6]. In addition, the result in [7], in [8], in [9], in [14] and in [15] was inactive.

On to `O=S(=O)(O)c1ccc2ccccc2c1`, for which the Potency entry in experiment [1], in experiment [6], in experiment [16], in experiment [12] and in [13] was “inactive” throughout. The result in [3], in experiment [4], in experiment [18], in [5], in experiment [7] and in experiment [8] was inactive. Moreover, the outcome in experiment [9], in experiment [10], in experiment [11], in experiment [19], in [20] and in experiment [14] was inactive. For the same molecule, in experiment [15], the call was inactive.

Regarding `CC(C)(C)[C@@H](O)[C@@H](Cc1ccc(Cl)cc1)n1cncn1`, the Potency result in experiment [1], in [6], in experiment [16], in experiment [12] and in experiment [13] was “inactive” each time. In addition, the result in experiment [3], in experiment [4], in [18], in experiment [5], in experiment [7] and in experiment [8] was inactive. The molecule was called inactive in experiment [9], in experiment [10], in [19], in experiment [20], in experiment [14] and in experiment [15].

For the molecule `O=C(O)CCCCCCCCCCC(=O)O`, the Potency result in experiment [1], in experiment [2], in [6], in experiment [16], in experiment [12] and in [13] was “inactive” throughout. Also, in experiment [17], the Potency entry was “inactive”. The call in experiment [3], in experiment [5], in [7], in [8], in experiment [9] and in [10] was inactive. Also, the outcome in experiment [11], in experiment [19], in [20], in experiment [14] and in [15] was inactive.

Turning to `COc1ccc2cc([C@H](C)C(=O)O)ccc2c1`, the Potency entry in [1], in experiment [6] and in experiment [13] was “inactive” each time. Besides, the result in experiment [3], in experiment [5], in experiment [7], in experiment [8], in experiment [9] and in experiment [14] was inactive. Besides, in experiment [15], the molecule was called inactive.

`O=C(CC(C(=O)OC1CCCCC1)S(=O)(=O)O)OC1CCCCC1` (centres undefined): the Potency entry in experiment [1], in experiment [6], in experiment [16], in experiment [12], in [13] and in experiment [17] was “inactive” each time. For the same molecule, the outcome in experiment [3], in [4], in [5], in [7], in experiment [8] and in experiment [9] was inactive. In addition, the outcome in experiment [10], in [11], in experiment [19] and in experiment [20] was inactive.

For `Nc1cc([N+](=O)[O-])ccc1O`, the results for the Potency in [1] and in [6] were 54.5 µM (active) and 17.1 µM (active), respectively. Also, the molecule was called inactive in [4], in [18], in [5], in [7], in experiment [8] and in experiment [9]. Moreover, the molecule was classed as inactive in [10], in experiment [11], in [14] and in [15]. Moreover, the Potency entry in experiment [16], in experiment [12] and in experiment [13] was “inactive” in each case.
